# Sampled rows, rich in hits. Any-hit rate of the full collection: about 1.1%.
# PrP UTR inh – inhibition of PrP 5' UTR reporter expression. inhibition, % (test concentration not listed). cell-based PrP 5' UTR mRNA reporter, plate reader. hit rate 0.35% among 340,000; in the data active means inhibition above about 52%; further: 0 = median of the neutral control wells
# FadD28 binding – inhibitors of FadD28 bisubstrate probe binding, primary screen, biochemical, fluorescence polarization, single point; hit rate 0.22% among 360,000; inhibition, % at 12.5 µM; Mycobacterium tuberculosis FadD28 fatty-acid-AMP ligase; in the data active means inhibition above about 8.5%, passing the limit was not always enough
# PfHsp40 rescue – rescue of yeast from PfHsp40 toxicity, primary screen, S. cerevisiae, ATP luminescence; S. cerevisiae expressing PfHsp40, growth rescue; growth rescue, % at 12.5 µM; hit rate 0.68% among 340,000; AID 504582, 2011; in the data active means growth rescue above about 28%, passing the limit was not always enough;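 further: yeast W303a lacking pdr1 and pdr3 grown in galactose medium; growth measured after three days at 30 °C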
# BioA inh – M. tuberculosis BioA enzyme inhibitors, primary screen, biochemical, plate reader, single point, HTS; 7,8-diaminopelargonic acid synthase BioA (Mycobacterium tuberculosis); purified M. tuberculosis BioA enzyme; inhibition, % at 9.99 µM; hit rate 0.096% among 360,000; AID 602481, 2012; in the data active means inhibition above about 40%
# TcdB inh – TcdB glycohydrolase inhibitors, primary screen, biochemical, single point, plate reader; Toxin B (Clostridioides difficile), P18177; TcdB glycohydrolase enzymatic assay; inhibition, % at 9.99 µM; hit rate 0.24% among 350,000; AID 652162, 2013; in the data active means inhibition above about 10%
# Target sequence (P18177 whole entry, looked up): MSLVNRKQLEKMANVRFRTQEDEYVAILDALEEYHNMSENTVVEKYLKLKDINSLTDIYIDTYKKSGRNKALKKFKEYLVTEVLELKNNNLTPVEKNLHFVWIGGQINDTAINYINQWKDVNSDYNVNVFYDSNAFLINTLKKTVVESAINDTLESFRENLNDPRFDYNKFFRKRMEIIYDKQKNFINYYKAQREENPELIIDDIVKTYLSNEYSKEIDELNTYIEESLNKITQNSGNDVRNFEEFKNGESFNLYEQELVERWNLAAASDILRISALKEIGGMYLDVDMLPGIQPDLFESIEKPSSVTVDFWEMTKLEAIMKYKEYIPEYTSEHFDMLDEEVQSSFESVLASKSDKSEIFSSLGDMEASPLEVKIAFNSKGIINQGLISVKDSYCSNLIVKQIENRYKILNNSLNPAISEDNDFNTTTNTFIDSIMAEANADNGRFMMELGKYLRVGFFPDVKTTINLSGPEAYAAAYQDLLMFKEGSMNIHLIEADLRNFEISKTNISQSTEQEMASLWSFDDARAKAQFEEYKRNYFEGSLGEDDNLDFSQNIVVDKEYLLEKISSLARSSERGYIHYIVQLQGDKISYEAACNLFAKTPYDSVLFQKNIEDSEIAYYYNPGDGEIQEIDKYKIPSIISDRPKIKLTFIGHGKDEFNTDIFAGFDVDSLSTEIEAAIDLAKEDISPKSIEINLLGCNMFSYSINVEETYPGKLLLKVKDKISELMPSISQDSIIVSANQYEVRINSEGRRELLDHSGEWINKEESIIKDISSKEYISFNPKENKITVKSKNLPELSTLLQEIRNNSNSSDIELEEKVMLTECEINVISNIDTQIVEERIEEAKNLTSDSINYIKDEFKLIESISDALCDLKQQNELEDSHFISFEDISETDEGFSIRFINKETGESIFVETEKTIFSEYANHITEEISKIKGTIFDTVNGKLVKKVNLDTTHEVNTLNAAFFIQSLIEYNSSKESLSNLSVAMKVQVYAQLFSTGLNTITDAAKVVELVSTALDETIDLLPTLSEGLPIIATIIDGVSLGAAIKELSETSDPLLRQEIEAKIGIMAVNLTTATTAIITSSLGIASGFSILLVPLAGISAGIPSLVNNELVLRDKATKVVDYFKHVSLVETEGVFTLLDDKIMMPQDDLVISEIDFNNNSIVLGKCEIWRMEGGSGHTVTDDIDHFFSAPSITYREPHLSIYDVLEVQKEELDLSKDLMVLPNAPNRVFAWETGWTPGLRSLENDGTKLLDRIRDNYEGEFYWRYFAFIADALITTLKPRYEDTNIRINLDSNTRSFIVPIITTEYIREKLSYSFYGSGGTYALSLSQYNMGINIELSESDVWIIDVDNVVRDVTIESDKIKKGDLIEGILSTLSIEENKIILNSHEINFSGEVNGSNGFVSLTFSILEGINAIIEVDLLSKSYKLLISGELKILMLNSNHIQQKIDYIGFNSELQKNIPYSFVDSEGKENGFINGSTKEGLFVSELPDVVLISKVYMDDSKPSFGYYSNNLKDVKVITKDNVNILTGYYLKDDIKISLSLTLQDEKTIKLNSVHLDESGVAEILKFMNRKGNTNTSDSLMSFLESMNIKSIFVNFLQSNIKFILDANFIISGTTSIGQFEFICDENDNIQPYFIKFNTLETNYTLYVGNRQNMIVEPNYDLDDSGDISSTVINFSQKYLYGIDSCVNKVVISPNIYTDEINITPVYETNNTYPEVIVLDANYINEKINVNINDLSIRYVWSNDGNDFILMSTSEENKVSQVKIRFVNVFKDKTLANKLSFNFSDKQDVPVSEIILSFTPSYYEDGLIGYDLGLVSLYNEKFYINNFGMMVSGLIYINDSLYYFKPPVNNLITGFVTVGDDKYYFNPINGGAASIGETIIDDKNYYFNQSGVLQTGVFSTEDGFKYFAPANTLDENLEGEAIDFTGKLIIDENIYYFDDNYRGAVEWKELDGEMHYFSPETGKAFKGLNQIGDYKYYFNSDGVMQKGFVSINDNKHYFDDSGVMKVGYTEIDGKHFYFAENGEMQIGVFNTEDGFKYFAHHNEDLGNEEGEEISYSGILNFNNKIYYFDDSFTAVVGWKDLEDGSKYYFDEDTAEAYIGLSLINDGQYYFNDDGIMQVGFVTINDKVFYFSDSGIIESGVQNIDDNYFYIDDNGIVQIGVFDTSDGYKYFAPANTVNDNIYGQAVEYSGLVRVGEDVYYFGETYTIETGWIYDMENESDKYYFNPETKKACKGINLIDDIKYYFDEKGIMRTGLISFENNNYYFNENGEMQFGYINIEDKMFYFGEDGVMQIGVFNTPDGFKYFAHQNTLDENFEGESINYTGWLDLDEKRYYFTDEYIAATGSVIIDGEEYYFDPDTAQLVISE
# * = called active by the depositor; ? = inconclusive; . = not tested or not shown.
SMILES,PrP UTR inh,FadD28 binding,PfHsp40 rescue,BioA inh,TcdB inh
Cn1c2ccccc2c2cc(C(=O)O)ccc21,-17,1,42*,.,.
CCn1c(SCC(=O)Nc2oc(-c3ccccc3)c(-c3ccccc3)c2C#N)nnc1-c1ccco1,-8,0,-2,.,.
CC(C)(C)n1nc(-c2ccc(F)cc2)c2c(N)ncnc21,16,-1,454*,0,.
CCc1ccc(OCc2n[nH]c(=S)n2Cc2ccccc2)cc1,-27,-2,101*,1,0
COC(=O)c1ccc2nc(Nc3nc4ccc(F)cc4s3)sc2c1,81*,-4,-2,-2,1
CO[C@H]1CN(C)C(=O)c2cc(NC(=O)C3CCC3)ccc2OC[C@H](C)N(C)C[C@@H]1C,.,.,.,-2,.
O=C(Nc1nc(-c2ccccn2)cs1)c1ccc(Br)s1,29,-4,255*,-11,.
COc1ccc(-c2nc3ccc([N+](=O)[O-])cc3[nH]2)cc1,-32,-9,22,.,14*
Cc1ccc(C)c(/C=C/C(=O)c2ccccc(=O)c2O)c1,7,-1,224*,0,.
O=C1c2ccccc2C2(c3ccccc3)N1CCN2C(=O)C(Cl)(Cl)Cl (centres undefined),-31,-1,122*,1,0
C[C@@H]1CCCCO[C@@H](CN(C)C(=O)Nc2cccc3ccccc23)[C@H](C)CN([C@H](C)CO)C(=O)c2cc(NS(=O)(=O)c3ccc(Cl)cc3)ccc2O1,.,.,.,-1,1
O=C(CCN1CCCCC1)NCC[C@@H]1CC[C@@H](NC(=O)Cc2cccnc2)[C@H](CO)O1,.,.,.,-2,0
COc1ccccc1C(=O)NC(CCSC)C(=O)NNC(=O)c1ccccc1O (centres undefined),14,-3,98*,1,2
Cc1ccc(CNC(=S)NC2CCC(C(C)(C)C)CC2)cc1 (centres undefined),-14,2,188*,-1,0
O=C(COc1ccc(/C=N/NC(=O)c2ccncc2)cc1)Nc1ccc([N+](=O)[O-])cc1,-7,1,-2,.,1
C[C@H](CO)N1C[C@H](C)[C@@H](CN(C)C(=O)C2CC2)Oc2ncc(-c3ccc(C(=O)N(C)C)cc3)cc2C1=O,.,.,.,-4,0
O=C(C[C@@H]1C=C[C@@H](NC(=O)CC2CC2)[C@H](CO)O1)NCc1ccc(Cl)cc1,.,.,.,2,-5
O=C(Nc1cccc(F)c1)N1CC(=O)N2[C@H](CO)[C@H](c3ccc(C#CCC4CCCC4)cc3)[C@H]2C1,.,.,.,.,-8
COc1cccc(S(=O)(=O)N2CC[C@@H]3[C@H](CO)Nc4ccc(Br)cc4[C@@H]32)c1,.,.,.,4,.
O=C(CN1c2ccccc2Sc2ccccc21)NNC(=S)Nc1ccc(Cl)cc1,-18,-1,75*,-1,0
O=C(COc1ccccc1)Nc1ccc(CN2CCCCC2)cc1,-18,16*,0,8,1
CCOc1ccc(CCNC(=O)c2cnccn2)cc1OCC,0,.,0,19,-1
COc1ccc(C(NC(N)=O)c2ccccc2)cc1 (centres undefined),-28,-1,73*,-1,1
O=C1CCn2c1c(O)c1ccccc1c2=O,-9,-2,-1,.,-4
O=C(Nc1ccc(O)cc1)/C(=C/c1ccco1)NC(=O)c1ccccc1,-36,0,0,.,18*
SMILES,PrP UTR inh,FadD28 binding,PfHsp40 rescue,BioA inh,TcdB inh
O=c1c(-c2c(O)cc(O)c3c(=O)cc(-c4ccc(O)cc4)oc23)c(-c2ccc(O)cc2)oc2cc(O)cc(O)c12,-8,-59,105*,1,1
CC(C)(C)C1CCc2c(sc(NC(=O)CSc3ncn[nH]3)c2C#N)C1 (centres undefined),3,-3,1,-1,.
Cn1cc(C(=O)N/N=C/C=C/c2ccccc2)ccc1=O,-19,-2,51*,1,.
N#C[C@H]1[C@H](c2ccc(-c3cccc(F)c3)cc2)[C@H](CO)N1c1nc(-c2ccccc2)cs1,.,.,.,2,0
N#Cc1c(-c2ccc(Cl)cc2)n(O)c2ccccc12,-34,?,284*,.,.
CCC(C)c1ccc(NC(=S)NCc2cccs2)cc1 (centres undefined),-19,7,1,0,.

# Compound activity (PubChem BioAssay)
